PubChem BioAssay (EPA / NIEHS)
Inconclusive results are not listed. Active and inactive are the calls of the source. How the source made its calls: active means hit-call score of the fitted dose curve at least 0.9, where 1 is the maximum; inconclusive means response in the unintended direction; inactive means score below 0.9.

Legend:
[1] = TOX21_p53_BLA_p2_viability: Viability Assessment in the Tox21 HCT-116 p53 Agonism Beta-lactamase Assay, Phase 2 (AID 2283591);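 further: actives lower the ATP signal meaning cytotoxicity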
Method in brief: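 HCT116 p53-bla cells, 4000/well, dosed after 5 h plating (217-fold dilution of DMSO stocks) and incubated 16 h at 37C. Viability taken as cellular ATP by CellTiter-Glo luminescence after 30 min RT; signal loss marks cytotoxicity.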

[2] = target: Cellular tumor antigen p53 (Homo sapiens) (UniProt P04637); assay: TOX21_p53_BLA_p2_ratio: Tox21 HCT-116 p53 Agonism Beta-lactamase Assay, Ratio, Phase 2 (AID 2283592)
Method in brief: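 First, HCT116 reporter cells settle for 5 h at 37C. Next, DMSO compound solutions are pinned in (217-fold dilution) and left 16 h. Finally, CCF4-AM substrate is loaded 2 h at room temperature and the 460/530 nm ratio read.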

[3] = TOX21_p53_BLA_p3_viability: Viability Assessment in the Tox21 HCT-116 p53 Agonism Beta-lactamase Assay, Phase 3 (AID 2283593);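 further: cells exposed to compound for 16 h before reading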
Method in brief: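 HCT116 cells, 4000/well, dosed 5 h after plating by pin transfer (217-fold dilution from DMSO stock) and incubated 16 h at 37C, 5% CO2. Viability read as ATP luminescence with CellTiter-Glo after 30 min at room temperature.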

[4] = target: Cellular tumor antigen p53 (Homo sapiens) (UniProt P04637); assay: TOX21_p53_BLA_p3_ratio: Tox21 HCT-116 p53 Agonism Beta-lactamase Assay, Ratio, Phase 3 (AID 2283596)
Method in brief: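 Cells were seeded at 4000/well, rested 5 h at 37C, then dosed with DMSO compound solutions (217-fold dilution) for 16 h. CCF4-AM substrate was loaded for 2 h at room temperature, and the 460/530 nm emission ratio was fitted for gain of signal versus DMSO.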

[5] = TOX21_p53_BLA_p4_viability: Viability Assessment in the Tox21 HCT-116 p53 Agonism Beta-lactamase Assay, Phase 4 (AID 2283597);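 further: hits lower the luminescence signal meaning cytotoxicity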
Method in brief: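 4000 HCT116 cells per well; 5 h attachment; compounds from DMSO, 217-fold dilution; 16 h at 37C. Then CCF4-AM, 2 h RT, followed by CellTiter-Glo, 30 min RT, luminescence. Decrease = cytotoxicity.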

[6] = target: Cellular tumor antigen p53 (Homo sapiens) (UniProt P04637); assay: TOX21_p53_BLA_p5_ratio: Tox21 HCT-116 p53 Agonism Beta-lactamase Assay, Ratio, Phase 5 (AID 2283599)
Method in brief: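 HCT-116 p53-bla cells (4000/well) plated 5 h, dosed with compound (217-fold DMSO dilution) for 16 h at 37 C; CCF4-AM substrate 2 h at room temperature. Activity is the 460/530 nm emission ratio (405 nm excitation), fitted in gain-of-signal direction versus DMSO.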

[7] = TOX21_p53_BLA_p5_viability: Viability Assessment in the Tox21 HCT-116 p53 Agonism Beta-lactamase Assay, Phase 5 (AID 2283600)
Method in brief: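 Decreased CellTiter-Glo luminescence denotes lost viability. Exposure: 16 h at 37C, 5% CO2, with compounds from DMSO stocks diluted 217-fold in wells of 4000 cells.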

[8] = target: Cellular tumor antigen p53 (Homo sapiens) (UniProt P04637); assay: TOX21_p53_BLA_p4_ratio: Tox21 HCT-116 p53 Agonism Beta-lactamase Assay, Ratio, Phase 4 (AID 2283601)
Method in brief: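 HCT-116 p53 beta-lactamase reporter cells (4000/well) preincubated 5 h, then compound (217-fold dilution of DMSO stock) for 16 h at 37C. CCF4-AM substrate added 2 h at room temperature; 460/530 nm emission ratio fitted upward versus DMSO.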

[9] = Tanguay_ZF_120hpf_MORT_legacy: (Legacy) Oregon State University Tanguay Lab 120 Hour Post-fertilization zebrafish Assay for Mortality (AID 2283633);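 on AC50: fitted as increase in binary mortality versus DMSO negative control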
Method in brief: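 Dechorionated Tropical 5D wild-type zebrafish embryos, one per well from 6 hpf, static exposure in 0.64% DMSO at 28C until 120 hpf. Mortality scored as binary by brightfield microscopy at 24 and 120 hpf.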

[10] = Tanguay_ZF_120hpf_YSE_legacy: (Legacy) Oregon State University Tanguay Lab 120 Hour Post-fertilization zebrafish Assay for Yolk Sac Edema (AID 2283634)
Method in brief: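 Dechorionated Tropical 5D wild-type zebrafish embryos were exposed statically, one per well, from 6 to 120 hpf at 28C in 0.64% DMSO. Yolk sac edema was scored present/absent by brightfield at 120 hpf, and dead embryos were excluded.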

[11] = Tanguay_ZF_120hpf_EYE_legacy: (Legacy) Oregon State University Tanguay Lab 120 Hour Post-fertilization zebrafish Assay for Eye Malformation (AID 2283636);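 further: binary presence or absence of eye malformation scored by brightfield in 120 hpf larvae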
Method in brief: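 5D wild-type embryos, pronase-dechorionated at 4 hpf; static exposure 6–120 hpf, 28C, dark; DMSO 0.64% final; 5uM trimethyltin chloride positive control. Binary eye-defect scoring at 120 hpf; dead embryos not scored.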

[12] = Tanguay_ZF_120hpf_SNOU_legacy: (Legacy) Oregon State University Tanguay Lab 120 Hour Post-fertilization zebrafish Assay for Snout Malformation (AID 2283637)
Method in brief: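 Binary brightfield scoring of snout malformation at 120 hpf. Dechorionated 5D wild-type embryos, one per well, static exposure from 6 hpf at 28C, sealed and dark; final DMSO 0.64% (vol/vol), DMSO as baseline; 5uM trimethyltin chloride positive control.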

[13] = Tanguay_ZF_120hpf_JAW_legacy: (Legacy) Oregon State University Tanguay Lab 120 Hour Post-fertilization zebrafish Assay for Jaw Malformation (AID 2283638)
Method in brief: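 Dechorionated Tropical 5D wild-type zebrafish embryos, one per well, exposed statically from 6 hpf to 120 hpf at 28C in 0.64% DMSO. Jaw malformation was scored by brightfield microscopy as present or absent. It was not scored in dead embryos.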

[14] = Tanguay_ZF_120hpf_OTIC_legacy: (Legacy) Oregon State University Tanguay Lab 120 Hour Post-fertilization zebrafish Assay for Otic Vesicle Malformation (AID 2283639)
Method in brief: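 Wild-type zebrafish larvae, whole-embryo exposure from early stage to 120 hpf at 28C. Binary brightfield scoring of otic vesicle morphology, fitted in the positive direction against the DMSO baseline.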

[15] = Tanguay_ZF_120hpf_PE_legacy: (Legacy) Oregon State University Tanguay Lab 120 Hour Post-fertilization zebrafish Assay for Pericardial Edema (AID 2283640)
Method in brief: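 Tropical 5D wild-type zebrafish embryos were statically exposed until 120 hpf at 28C, with 0.64% DMSO final. Pericardial edema was scored by brightfield as present or absent; endpoints were not scored in dead embryos.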

[16] = Tanguay_ZF_120hpf_BRAI_legacy: (Legacy) Oregon State University Tanguay Lab 120 Hour Post-fertilization zebrafish Assay for Brain Malformation (AID 2283641)
Method in brief: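 Tropical 5D wild-type zebrafish embryos exposed statically until 120 hpf at 28C, 0.64% DMSO final, sealed and dark. Brain malformation scored present/absent by brightfield at 120 hpf; dead embryos excluded. Trimethyltin chloride 5uM positive control.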

[17] = Tanguay_ZF_120hpf_SOMI_legacy: (Legacy) Oregon State University Tanguay Lab 120 Hour Post-fertilization zebrafish Assay for Somite Malformation (AID 2283647)
Method in brief: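 Dechorionated Tropical 5D wild-type zebrafish embryos, one per well from 6 hpf, statically exposed at 28C to 120 hpf in 0.64% DMSO; somite malformation scored present/absent by brightfield; trimethyltin 5 uM positive control; dead embryos not scored.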

[18] = Tanguay_ZF_120hpf_PFIN_legacy: (Legacy) Oregon State University Tanguay Lab 120 Hour Post-fertilization zebrafish Assay for Pectoral Fin Malformation (AID 2283648);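 further: each larva judged yes or no for fin defect by brightfield with dead larvae skipped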
Method in brief: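 Binary pectoral fin malformation call at 120 hpf by brightfield microscopy; 5D wild-type zebrafish, chorion removed at 4 hpf, one embryo per well from 6 hpf, static exposure at 28C; DMSO (0.64% final) as baseline.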

[19] = ATG_XTT_Cytotoxicity: Cytotoxicity Assessment in the Attagene TRANS-FACTORIAL HepG2 Assay (AID 2283584)
Method in brief: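 HepG2 cells transiently transfected with GAL4-UAS multiple reporter units, dosed 24 h; cytotoxicity read by XTT as loss of signal versus DMSO baseline.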

[20] = Tanguay_ZF_120hpf_AXIS_legacy: (Legacy) Oregon State University Tanguay Lab 120 Hour Post-fertilization zebrafish Assay for Body Axis Malformation (AID 2283635)
Method in brief: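 Dechorionated wild-type Tropical 5D zebrafish embryos, one per well, statically exposed from 6 hpf to 120 hpf at 28C in 0.64% DMSO final. Body axis malformation scored present/absent by brightfield microscopy at 120 hpf; dead embryos excluded.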

Measured: AC50

Cellular tumor antigen p53 (Homo sapiens), sequence (P04637 whole entry, looked up): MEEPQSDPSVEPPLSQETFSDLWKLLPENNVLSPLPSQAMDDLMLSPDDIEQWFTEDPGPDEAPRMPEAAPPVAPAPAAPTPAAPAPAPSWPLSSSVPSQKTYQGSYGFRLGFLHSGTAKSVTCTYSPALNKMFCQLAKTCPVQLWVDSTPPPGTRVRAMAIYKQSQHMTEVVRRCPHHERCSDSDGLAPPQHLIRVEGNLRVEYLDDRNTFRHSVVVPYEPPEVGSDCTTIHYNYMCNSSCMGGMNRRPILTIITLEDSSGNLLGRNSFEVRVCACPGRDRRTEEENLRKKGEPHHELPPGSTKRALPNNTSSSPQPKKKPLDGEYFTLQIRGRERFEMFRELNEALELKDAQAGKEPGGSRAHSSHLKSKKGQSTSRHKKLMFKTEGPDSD

CC(C)(C)c1cc(/C=C2\SC(N)=NC2=O)cc(C(C)(C)C)c1O
active: [1] 77.9 µM | [2] 50.7 µM | [5] 84.4 µM | [6] 90.1 µM | [7] 76.4 µM | [8] 62.3 µM | [9] 25.5 µM
not listed: [19] | [20]
inactive: all other assays above

C[C@]12CC[C@@H]3c4ccc(O)cc4CC[C@H]3[C@@H]1CCC2=O
not listed: [1] | [3] | [4] | [5] | [6] | [7] | [8] | [16]
inactive: all other assays above

Cc1occc1C(=O)Nc1ccc(C(=O)N2CCC(F)(F)/C(=C\C(=O)N3CCC(N4CCCCC4)CC3)c3ccccc32)cc1
not listed: [5] | [8] | [14] | [19]
inactive: all other assays above

CN(C[C@@H](CC[N+]12CCC(C3CCCCC3)(CC1)CC2)c1ccc(Cl)c(Cl)c1)C(=O)c1cc(C(F)(F)F)cc(C(F)(F)F)c1
active: [1] 25.9 µM | [2] 64.8 µM | [3] 58.7 µM | [4] 87 µM | [5] 14.8 µM | [6] 77.8 µM | [7] 46.8 µM | [8] 27.5 µM | [9] 25.5 µM
not listed: [19]
inactive: all other assays above

O=C=NCCCCCCN=C=O
not listed: [1] | [5] | [11] | [17] | [18] | [19]
inactive: all other assays above

COc1ccc2cc(S(=O)(=O)N[C@H](CC(=O)N[C@H](Cc3ccc(CN4[C@H](C)CCC[C@@H]4C)cc3)C(=O)N(C)C(C)C)c3ccc4c(c3)OCO4)ccc2c1
active: [1] 74.2 µM | [2] 70.3 µM | [3] 84.8 µM | [5] 60.6 µM | [6] 71.9 µM | [7] 56.7 µM | [8] 72.1 µM
not listed: [14] | [17] | [19]
inactive: all other assays above

O=C(O)Cn1c(=O)n(Cc2ccc(Br)cc2F)c(=O)c2ccc(Cl)cc21
not listed: [4] | [19]
inactive: all other assays above
